Measured values: the supplement of paper PMC9694430

Tests used:
Test in all cases: thermal shift delta Tm vs DMSO control; higher = stronger stabilization (binding)
Conditions in all cases: 12.5 µM; protein concentration 2 µM
[1] = tested on: LOC_OS01G01410-cb001
Outline: (§1)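 Compounds dissolved in DMSO were added to purified rice kinase domain constructs, which had been expressed in E. coli, for differential scanning fluorimetry. Each well held 19.5 μl of 2 μM kinase in 100 mM potassium phosphate pH 7.5, 150 mM NaCl, 10% glycerol and 5 × SYPRO Orange. Fluorescence was followed from 25°C to 95°C at a rate of 0.05°C/s. Shifts in Boltzmann-fitted melting temperature are triplicate means relative to DMSO-only protein.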

[2] = tested on: LOC_OS01G02750-cb003
Outline: as §1

[3] = tested on: LOC_OS01G10900-cb004
Outline: as §1

[4] = tested on: LOC_OS01G13800-cb001
Outline: as §1

[5] = tested on: LOC_OS01G14860-cb001
Outline: as §1

[6] = tested on: LOC_OS01G21960-cb002
Outline: as §1

[7] = tested on: LOC_OS01G39600-cb002
Outline: as §1

[8] = tested on: LOC_OS01G48390-cb002
Outline: as §1

[9] = tested on: LOC_OS01G51400-cb002
Outline: as §1

[10] = tested on: T1, LOC_OS01G52050-cb004
T1 sequence (whole entry): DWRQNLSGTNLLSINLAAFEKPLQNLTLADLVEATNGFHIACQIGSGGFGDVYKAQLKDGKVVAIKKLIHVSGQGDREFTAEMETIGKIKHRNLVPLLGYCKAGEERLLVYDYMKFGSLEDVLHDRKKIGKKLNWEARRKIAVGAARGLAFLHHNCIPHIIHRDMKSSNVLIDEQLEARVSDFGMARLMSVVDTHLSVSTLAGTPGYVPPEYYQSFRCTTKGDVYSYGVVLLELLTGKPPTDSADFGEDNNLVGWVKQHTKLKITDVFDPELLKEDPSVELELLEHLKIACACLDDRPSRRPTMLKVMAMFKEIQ
Outline: as §1

[11] = tested on: LOC_OS01G57100-cb003
Outline: as §1

[12] = tested on: LOC_OS01G60330-cb001
Outline: as §1

[13] = tested on: LOC_OS01G60700-cb002
Outline: as §1

[14] = tested on: LOC_OS01G63280-cb003
Outline: as §1

[15] = tested on: LOC_OS01G67340-cb003
Outline: as §1

[16] = tested on: LOC_OS01G70970-cb002
Outline: as §1

[17] = tested on: LOC_OS02G07810-cb001
Outline: as §1

[18] = tested on: LOC_OS02G08530-cb003
Outline: as §1

[19] = tested on: LOC_OS02G14120-cb001
Outline: as §1

[20] = tested on: LOC_OS02G17970-cb001
Outline: as §1

SMILES | thermal shift delta Tm [1] | thermal shift delta Tm [2] | thermal shift delta Tm [3] | thermal shift delta Tm [4] | thermal shift delta Tm [5] | thermal shift delta Tm [6] | thermal shift delta Tm [7] | thermal shift delta Tm [8] | thermal shift delta Tm [9] | thermal shift delta Tm [10] | thermal shift delta Tm [11] | thermal shift delta Tm [12] | thermal shift delta Tm [13] | thermal shift delta Tm [14] | thermal shift delta Tm [15] | thermal shift delta Tm [16] | thermal shift delta Tm [17] | thermal shift delta Tm [18] | thermal shift delta Tm [19] | thermal shift delta Tm [20]
CN1CCN(c2nc(C3=C(c4c[nH]c5ccccc45)C(=O)NC3=O)c3ccccc3n2)CC1 [Sotrastaurin] | 0.84 °C | 3.23 °C | 0.77 °C | 0.15 °C | 3.2 °C | 2.53 °C | 3.02 °C | 2.55 °C | 0.38 °C | -0.06 °C | 2.03 °C | 0.97 °C | 0.76 °C | 0.55 °C | 0.35 °C | 0.69 °C | 0.94 °C | 1.16 °C | 1.17 °C | 0.29 °C
c1cn2cc(-c3ccc4cn[nH]c4c3)nc(Nc3ccc(N4CCOCC4)cc3)c2n1 [Entospletinib (GS-9973)] | 2.35 °C | 3.16 °C | 0.19 °C | -0.33 °C | 1.77 °C | 1.76 °C | 4.22 °C | 0.98 °C | -0.11 °C | 3.88 °C | 2.14 °C | 7.21 °C | 1.39 °C | 2 °C | 2.82 °C | 1.17 °C | -0.11 °C | 3.77 °C | 8.09 °C | 0.54 °C
O=S(=O)(c1cccc2c(I)cccc12)N1CCCNCC1 | 0.23 °C | 0.79 °C | 0.56 °C | 0.43 °C | 0.67 °C | 0.53 °C | 0.27 °C | 1.35 °C | 0.24 °C | 2.58 °C | 0.91 °C | -0.01 °C | 0 °C | 0.2 °C | 0 °C | 0.35 °C | 0.33 °C | 0.35 °C | 0.9 °C | 0.24 °C
FC(F)(F)c1ccc(/C=C/c2nc(COc3ccc(CCCCn4ccnn4)cc3)co2)cc1 [Mubritinib (TAK 165)] | 0.34 °C | -0.49 °C | 0.23 °C | 0.16 °C | 0.08 °C | -0.04 °C | -0.52 °C | 0.23 °C | -0.08 °C | 0.24 °C | 0.83 °C | 0.99 °C | 0.41 °C | 0.22 °C | -0.98 °C | 0.3 °C | 0.23 °C | 0.63 °C | 0.38 °C | 0.37 °C
Cc1c[nH]c(/C=C2\C(=O)Nc3ccccc32)c1CCC(=O)O | 1.48 °C | 0.9 °C | 0.02 °C | 0 °C | 1.61 °C | 0.56 °C | 4.55 °C | 1.99 °C | 0.25 °C | 1.77 °C | 0.49 °C | 11.5 °C | 0.67 °C | 0.07 °C | 3.1 °C | 5.88 °C | -0.06 °C | 3.9 °C | 1.56 °C | 0.22 °C
